Assay [1] can be described thus: small molecules captured by biotinylated probe aFSTL3 – biochemical, small-molecule microarray, fluorescence 635/667, stem cell growth factor project, primary screen (AID 1064).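 Note: measures binding of the biotinylated anti-FSTL3 antibody to printed compounds.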 To be noted: higher = more signal.
The nature of assay [2]: binders from COS7 lysate, DM2A8 probe, primary screen, torsin A project, cell lysate, small-molecule microarray, fluorescence 635/667 (AID 1065). The conditions noted are these: higher = more signal, COS7 lysate expressing mutant human TOR1A.
Assay [3] in a line: small molecules captured by biotinylated probe aFGF2 – biochemical, small-molecule microarray, fluorescence 635/667, stem cell growth factor project, primary screen (AID 1067).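 Note: measures binding of biotinylated aFGF2 protein to printed compounds on slides; z-score merges feature fluorescence and signal-to-noise across triplicate slides.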 The conditions noted are these: higher = more signal.
A short description of assay [4]: small molecules captured by biotinylated probe aFGF10 – biochemical, small-molecule microarray, fluorescence 635/667, stem cell growth factor project, primary screen (AID 1071).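 Note: score merges 667 nm spot intensity and signal to noise from triplicate slides.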 To be noted: higher = more signal.
Assay [5] has as its target Neurogenic locus notch homolog protein 2 (Homo sapiens) (UniProt Q04721). The experiment in a line: small molecules binding Notch2 protein – biochemical, small-molecule microarray, 635 nm fluorescence, stem cell growth factors, primary screen (AID 1073). The conditions noted are these: higher = more signal.
In assay [6] the target is Pro-neuregulin-1, membrane-bound isoform (Homo sapiens) (UniProt Q02297). The experiment in a line: small molecules binding neuregulin-1 protein – biochemical, small-molecule microarray, fluorescence 635/667, psychiatric disease protein project, primary screen (AID 1075).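 Note: score combines 667 nm spot fluorescence with signal to noise.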 To be noted: NRG1 binding, 635 nm fluorescence, higher = more signal.
For assay [7], the system named is Neuregulin-1 EGF-like domain. The experiment in a line: small molecules binding NRG1 EGF domain – biochemical, small-molecule microarray, 635 nm fluorescence, primary screen (AID 1081).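 Note: binding of the protein to compounds printed on small-molecule microarray slides.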 The conditions noted are these: higher = more signal.
Assay [8] is described as follows: FRG1 expression reporter modulators in myotubes – cell-based, C2C12 myotubes, firefly/Renilla luciferase, luminescence, FRG1 inhibition for FSHD, primary screen (AID 1084). The conditions noted are these: FRG1 promoter luciferase, higher = more signal, called active from +8 up or from −8 down.
Assay [9] is described as follows: small molecules captured by biotinylated probe aFST – biochemical, small-molecule microarray, fluorescence 635/667, stem cell growth factor project, primary screen (AID 1086).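 Note: score merges 667 nm fluorescence with signal-to-noise of each printed compound spot.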 The conditions noted are these: higher = more signal.
Assay [10] can be described thus: binders of probe aHhip on microarray, primary screen, stem cell growth factor project, biochemical, small-molecule microarray, fluorescence 635/667 (AID 1087).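 Note: score merges spot fluorescence at 667nm with spot signal to noise ratio.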 To be noted: higher = more signal.
For assay [11], the system named is PRMT1 (protein arginine N-methyltransferase 1). The experiment in a line: small molecules binding arginine methyltransferase PRMT1 – biochemical, small-molecule microarray, 635 nm fluorescence, primary screen (AID 1088).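 Note: binding of Prmt1 protein to compounds spotted on small-molecule microarray slides.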 The conditions noted are these: higher = more signal.
Assay [12] in a line: growth effects on S. cerevisiae YJM789 – YJM789 clinical isolate, OD600, 24 h, basal, primary screen (AID 1089).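 Note: growth of clinical yeast isolate S. cerevisiae YJM 789 seeded 1000 cells per well; test concentration not given here.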 The conditions noted are these: higher = more signal, called active from +8 up or from −8 down.
Assay [13] is described as follows: S. pombe growth modifiers, basal conditions – strain 972, OD600, 24 h, no modulator, primary screen (AID 1090).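 Note: basal condition with compound alone and no growth modifier present; test concentration not given here.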 The conditions noted are these: S. pombe 972 growth, higher = more signal, called active from +8 up or from −8 down.
Assay [14] in a line: budding yeast growth modifiers under rapamycin – strain BY4716, OD600, 96 h, primary screen (AID 1091). Note: test concentration not given here. To be noted: S. cerevisiae BY4716 + rapamycin, higher = more signal, called active from +8 up or from −8 down.
Assay [15] addresses Torsin-1A-interacting protein 2 (Homo sapiens) (UniProt Q8NFQ8). Description: small molecules binding lysate-expressed LULL1 – cell lysate, human LULL1 lysate, 635/667 nm fluorescence, primary screen (AID 1092).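 Note: probe is lysate of COS7 cells overexpressing human LULL1; score merges per-feature 667 nm fluorescence with signal-to-noise.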 The conditions noted are these: small-molecule microarray, hLULL1 lysate binding, 635 nm fluorescence; higher = more signal.
The nature of assay [16]: optical density change of DRC41 E. coli – strain DRC41, OD650, 24 h, E. coli filamentation project, primary screen (AID 1093).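 Note: MC1000 strain lacking acrAB efflux and sulA so SOS filamentation is blocked; test concentration not given here.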 To be noted: E. coli DRC41 growth, higher = more signal, called active from +8 up or from −8 down.
The nature of assay [17]: probe aLefty2 binding to arrayed compounds – biochemical, biotinylated probe, 635/667 nm fluorescence, primary screen (AID 1094).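 Note: score merges spot fluorescence near 667 nm with spot signal-to-noise ratio.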 The conditions noted are these: small-molecule microarray, higher = more signal.
Assay [18] concerns Noggin (protein binding on small-molecule microarray). Description: small molecules binding Noggin protein – biochemical, 635/667 nm fluorescence, primary screen (AID 1095).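 Note: score merges 667 nm feature fluorescence with signal to noise over triplicate slides.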 To be noted: 635 nm fluorescence, higher = more signal.
Assay [19] deals with Neurogenic locus notch homolog protein 3 (Homo sapiens) (UniProt Q9UM47). Description: small molecules binding NOTCH3 protein – biochemical, 635/667 nm fluorescence, primary screen (AID 1096). To be noted: small-molecule microarray, 635 nm fluorescence, higher = more signal.
Assay [20] in a line: probe aEGFR binding to arrayed compounds – biochemical, biotinylated probe, 635/667 nm fluorescence, primary screen (AID 1097).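 Note: probe is a biotinylated anti-EGFR antibody binding compounds printed on slides; score combines fluorescence near 667 nm and signal to noise of each spot.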 The conditions noted are these: small-molecule microarray, higher = more signal.

The structures appear in SMILES notation. Activity calls are given as the source filed them.

Sequence of Pro-neuregulin-1, membrane-bound isoform (Homo sapiens) (Q02297 whole entry, looked up, the tested form may be a part, canonical isoform): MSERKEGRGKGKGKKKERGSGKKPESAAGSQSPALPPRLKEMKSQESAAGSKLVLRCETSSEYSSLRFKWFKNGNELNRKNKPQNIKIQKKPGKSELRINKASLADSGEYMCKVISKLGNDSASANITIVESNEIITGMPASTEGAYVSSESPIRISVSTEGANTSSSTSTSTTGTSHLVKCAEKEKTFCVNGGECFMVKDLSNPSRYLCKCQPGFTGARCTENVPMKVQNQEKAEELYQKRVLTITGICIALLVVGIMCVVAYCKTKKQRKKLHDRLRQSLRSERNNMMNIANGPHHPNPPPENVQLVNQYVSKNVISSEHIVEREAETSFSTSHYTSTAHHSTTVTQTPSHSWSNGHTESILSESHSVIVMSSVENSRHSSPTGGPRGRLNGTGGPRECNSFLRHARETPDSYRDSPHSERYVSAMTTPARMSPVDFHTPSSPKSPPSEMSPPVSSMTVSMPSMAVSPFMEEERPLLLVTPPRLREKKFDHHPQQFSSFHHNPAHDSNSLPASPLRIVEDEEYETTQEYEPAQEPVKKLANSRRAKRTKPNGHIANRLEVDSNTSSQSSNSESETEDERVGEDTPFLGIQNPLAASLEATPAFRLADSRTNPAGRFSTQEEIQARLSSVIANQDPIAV
Sequence of Neurogenic locus notch homolog protein 2 (Homo sapiens) (Q04721 whole entry, looked up, canonical isoform): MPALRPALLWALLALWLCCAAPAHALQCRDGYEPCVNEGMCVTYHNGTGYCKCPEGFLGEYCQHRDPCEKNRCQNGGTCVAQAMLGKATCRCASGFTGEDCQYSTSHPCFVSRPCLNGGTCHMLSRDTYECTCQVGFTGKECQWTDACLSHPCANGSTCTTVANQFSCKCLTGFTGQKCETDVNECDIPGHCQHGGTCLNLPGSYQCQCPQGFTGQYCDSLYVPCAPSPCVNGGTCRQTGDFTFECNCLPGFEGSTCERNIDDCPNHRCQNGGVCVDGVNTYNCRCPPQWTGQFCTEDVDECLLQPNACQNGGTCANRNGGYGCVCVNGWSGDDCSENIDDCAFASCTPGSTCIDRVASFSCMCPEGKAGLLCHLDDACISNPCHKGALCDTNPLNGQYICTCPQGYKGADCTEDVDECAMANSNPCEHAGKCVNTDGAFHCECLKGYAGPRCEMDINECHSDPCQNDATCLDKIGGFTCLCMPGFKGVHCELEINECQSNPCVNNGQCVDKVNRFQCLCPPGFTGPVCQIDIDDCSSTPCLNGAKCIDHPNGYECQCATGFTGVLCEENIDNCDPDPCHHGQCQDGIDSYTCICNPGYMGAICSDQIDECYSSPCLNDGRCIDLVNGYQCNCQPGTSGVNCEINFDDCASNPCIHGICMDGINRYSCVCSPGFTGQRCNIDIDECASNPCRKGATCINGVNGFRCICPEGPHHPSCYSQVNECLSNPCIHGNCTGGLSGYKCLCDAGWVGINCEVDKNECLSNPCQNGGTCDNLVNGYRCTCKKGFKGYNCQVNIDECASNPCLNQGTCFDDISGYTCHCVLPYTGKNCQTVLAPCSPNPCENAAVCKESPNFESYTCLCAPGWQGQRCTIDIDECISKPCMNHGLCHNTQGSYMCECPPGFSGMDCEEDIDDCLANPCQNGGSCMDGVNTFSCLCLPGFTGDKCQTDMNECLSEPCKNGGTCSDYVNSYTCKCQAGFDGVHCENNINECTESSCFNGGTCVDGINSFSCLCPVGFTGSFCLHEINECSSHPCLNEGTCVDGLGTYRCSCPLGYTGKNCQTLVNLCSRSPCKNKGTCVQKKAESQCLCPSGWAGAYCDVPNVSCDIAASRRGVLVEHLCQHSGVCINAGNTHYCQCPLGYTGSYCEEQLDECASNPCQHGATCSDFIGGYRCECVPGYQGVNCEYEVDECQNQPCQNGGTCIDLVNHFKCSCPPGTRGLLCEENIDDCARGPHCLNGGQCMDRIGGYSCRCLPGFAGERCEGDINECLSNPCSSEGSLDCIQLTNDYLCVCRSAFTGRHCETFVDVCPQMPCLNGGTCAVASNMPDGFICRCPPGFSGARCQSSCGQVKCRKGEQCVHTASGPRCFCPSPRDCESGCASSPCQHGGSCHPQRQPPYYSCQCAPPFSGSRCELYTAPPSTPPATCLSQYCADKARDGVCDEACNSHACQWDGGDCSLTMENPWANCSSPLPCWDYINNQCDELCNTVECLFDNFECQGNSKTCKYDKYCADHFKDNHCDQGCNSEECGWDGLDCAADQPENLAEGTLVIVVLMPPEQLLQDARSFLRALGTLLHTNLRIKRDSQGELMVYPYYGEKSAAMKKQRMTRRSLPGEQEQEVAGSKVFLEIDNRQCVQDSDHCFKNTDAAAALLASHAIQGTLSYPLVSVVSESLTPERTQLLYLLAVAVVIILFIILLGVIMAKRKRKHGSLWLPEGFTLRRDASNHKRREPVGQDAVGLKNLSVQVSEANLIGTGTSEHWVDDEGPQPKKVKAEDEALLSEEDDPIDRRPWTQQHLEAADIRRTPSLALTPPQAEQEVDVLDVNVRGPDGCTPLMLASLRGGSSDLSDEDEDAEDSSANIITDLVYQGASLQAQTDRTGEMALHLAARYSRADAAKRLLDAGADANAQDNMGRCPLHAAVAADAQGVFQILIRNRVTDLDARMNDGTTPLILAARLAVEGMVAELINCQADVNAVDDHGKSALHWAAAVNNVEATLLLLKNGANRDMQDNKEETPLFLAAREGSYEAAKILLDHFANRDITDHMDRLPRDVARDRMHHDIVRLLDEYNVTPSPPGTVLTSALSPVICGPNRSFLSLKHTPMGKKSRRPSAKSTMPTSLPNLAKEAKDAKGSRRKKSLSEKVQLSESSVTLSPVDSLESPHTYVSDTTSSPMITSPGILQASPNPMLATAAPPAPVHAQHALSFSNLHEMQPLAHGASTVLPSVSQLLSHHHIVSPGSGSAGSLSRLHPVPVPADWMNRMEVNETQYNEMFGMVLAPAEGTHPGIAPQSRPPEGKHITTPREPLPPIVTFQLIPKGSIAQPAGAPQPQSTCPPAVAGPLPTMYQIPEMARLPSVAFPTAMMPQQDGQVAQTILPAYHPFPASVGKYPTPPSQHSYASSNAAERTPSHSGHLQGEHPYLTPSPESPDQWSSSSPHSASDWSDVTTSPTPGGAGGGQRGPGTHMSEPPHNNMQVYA
Sequence of Torsin-1A-interacting protein 2 (Homo sapiens) (Q8NFQ8 whole entry, looked up): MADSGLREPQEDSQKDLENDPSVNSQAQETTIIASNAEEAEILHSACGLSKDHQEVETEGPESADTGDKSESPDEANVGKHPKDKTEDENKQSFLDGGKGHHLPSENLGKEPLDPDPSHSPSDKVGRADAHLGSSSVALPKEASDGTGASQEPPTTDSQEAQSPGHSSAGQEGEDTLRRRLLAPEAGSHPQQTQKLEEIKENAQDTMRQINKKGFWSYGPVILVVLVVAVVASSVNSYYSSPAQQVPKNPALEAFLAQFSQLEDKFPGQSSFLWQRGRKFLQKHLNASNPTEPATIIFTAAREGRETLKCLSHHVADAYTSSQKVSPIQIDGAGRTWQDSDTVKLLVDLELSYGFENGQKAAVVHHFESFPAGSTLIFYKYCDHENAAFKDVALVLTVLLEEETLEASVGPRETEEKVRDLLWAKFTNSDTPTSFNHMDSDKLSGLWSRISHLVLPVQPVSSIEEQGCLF

As to `O=C1C[C@]2(c3ccc([N+](=O)[O-])cc3)C(=O)N(Cc3ccccc3)c3cc(CO)ccc3[C@H]2N1CC12CC3CC(CC(C3)C1)C2`, the composite z-score is 0.0993 in [1]; -0.728 in [2]; 0.0018 in [3]; -0.817 in assay [4]; -0.746 in [5]; -0.468 in assay [6]. For the same compound, the composite z-score was -0.851 in assay [7]; 0.0779 in assay [9]; -0.369 in assay [10]; -0.404 in assay [11]; 0.258 in assay [15]; -0.477 in [17]. Also, the composite z-score was -1.43 in assay [18], -1.94 in assay [19] and 0.0645 in assay [20]. Besides, the z-score in assay [8] is -0.0424 (inactive); in assay [12], -0.251 (inactive); in [13] it was 0.418 (inactive); in [14] it was -1.23 (inactive); in assay [16], 0.64 (inactive).
As to `COc1cc(CO)cc(I)c1O[C@H]1C=C(C(=O)NCCO)C[C@@H](NCc2ccccc2F)[C@@H]1O`, the composite z-score in assay [1] is -0.267; in assay [2] it was 0.644; in [3] it was 0.0232; in assay [4], 1.17; in [5] it was 0.161; in assay [6], 0.321. Besides, the composite z-score in assay [7] is 0.989; in [9], 0.0915; in [10] it was -0.0645; in assay [11], 1.13; in assay [15], 0.491; in assay [17] it was -0.0943. For the same compound, the values for the composite z-score in [18], in assay [19] and in [20] were 1.05, 0.75 and -0.151, respectively. The z-score in assay [8] was -1.05 (inactive); in assay [12], 2.24 (inactive); in assay [13], -3.89 (inactive); in assay [14] it was 0.519 (inactive); in assay [16] it was 1.77 (inactive).
Regarding `C=C(C(=O)CC[C@H](OC(=O)c1cccnc1)c1cccc(OCCO)c1)C(C)C`, the composite z-score in assay [1] was 0.483; in assay [2] it was 0.401; in [3], -0.157; in assay [4] it was -0.195; in [5], -1.26; in assay [6], -0.593. Further, the composite z-score in assay [7] was 0.484; in [9], -0.809; in [10], 0.238; in assay [11], 1.03; in assay [15] it was 0.391; in assay [17], -0.017. In addition, the composite z-score in [18] is -0.367; in assay [19], -0.424; in assay [20], -0.0238. In addition, the z-score in assay [8] was 0.243 (inactive); in assay [12], 0.865 (inactive); in [13] it was 0.167 (inactive); in [14], 1.1 (inactive); in assay [16], 0.483 (inactive).
Regarding `O=C1O[C@H](c2ccccc2)[C@H](c2ccccc2)N2[C@H]1[C@@H](C(=O)O)[C@]1(C(=O)Nc3ccccc31)[C@H]2c1ccc(O)cc1`, the composite z-score in assay [1] is 1.17; in assay [2], -0.122; in [3], -0.113; in [4], 0.338; in assay [5] it was -0.844; in [6] it was 1.85. The composite z-score in [7] is 0.771; in [9], -0.388; in assay [10] it was -0.24; in assay [11], 0.548; in assay [15] it was 1.87; in assay [17] it was -0.166. Also, the composite z-score in [18] was -0.317; in [19] it was -0.188; in [20], -0.257. For the same compound, the z-score in [8] is 1.28 (inactive); in [12] it was 1.34 (inactive); in assay [13], 0.278 (inactive); in [14], 0.3 (inactive); in assay [16] it was -0.423 (inactive).
For `C=CC[C@@]12N=C(c3ccc(OCCCO)cc3)O[C@@H]1c1ccccc1N(CCS(=O)(=O)c1ccccc1)C2=O`, the composite z-score in [1] is -0.015; in [2], -0.302; in assay [3], 0.188; in assay [4], 0.0692; in assay [5] it was 0.659; in assay [6], 1.22. Also, the composite z-score was 1.32 in assay [7]; 0.261 in assay [9]; -0.0391 in assay [10]; 1.55 in assay [11]; 2.34 in assay [15]; -0.291 in assay [17]. Further, the values for the composite z-score in [18], in assay [19] and in assay [20] were 1.28, 1.13 and 0.0153, respectively. The z-score is 0.601 (inactive) in assay [8]; -0.484 (inactive) in [12]; -1.56 (inactive) in assay [13]; 0.793 (inactive) in assay [14]; 1.45 (inactive) in assay [16].

These data come from PubChem BioAssay.
